Screens from PubChem BioAssay.
Most compounds without a hit are left out; they make up all but 5.3% or so of the library.
Vaccinia Venus: vaccinia inhibition (Venus reporter) | Vaccinia virus Venus reporter expression, fluorescence | 0.46% of 330,000 active | Potency, µM (top dose mostly 36.5 µM), for inactives: at the highest dose activity change, negative = inhibition, most hits filed as inhibitors; calls by dose curve; tested in A549 cells; further: nearly all actives have a fitted effect of over 30% in size
Lassa entry inh: blocks Lassa virus binding to or entry into cells; Potency, µM (top dose mostly 37.9 µM), without a hit: at the highest dose activity change, negative = inhibition, hits mostly inhibitors; AID 540256; Lassa virus pseudotype entry inhibition, cell reporter; 1.2% of 300,000 active; calls by dose curve; tested in HEK293 cells; further: nearly all actives have a fitted effect of over 50% in size
Marburg entry inh: inhibitors of Marburg virus binding or cell entry; Marburg virus pseudotyped entry inhibition, cell reporter; Potency, µM (highest dose often 37.8 µM), without a hit: at the highest dose activity change, negative = inhibition, most hits filed as inhibitors; 1.8% of 300,000 active; AID 540276; calls by dose curve; tested in HEK293 cells
Vaccinia mCherry: inhibitors of vaccinia virus infection (mCherry reporter signal); Vaccinia virus mCherry reporter infection, fluorescence; Potency, µM (top dose mostly 36.5 µM), without a hit: top-dose activity change, negative = inhibition, actives largely listed as inhibitors; 0.63% of 310,000 active; AID 720579; calls by dose curve; tested in A549 cells; further: nearly all actives have a fitted effect of over 35% in size
FMDV inh: blocks foot and mouth disease virus; FMDV antiviral cell-based qHTS; Potency, µM (top dose mostly 57.9 µM), for inactives: at the highest dose activity change, negative = inhibition, most hits filed as inhibitors; 1.2% of 410,000 active; AID 1159524; calls by dose curve; tested in HEK293T cells; further: read-out not given here; nearly all actives have a fitted effect of over 45% in size
HCV inh: inhibitors of hepatitis C virus infection; Huh7.5.1 HCVcc-Cre infection, luciferase reporter, 44 h; Potency, µM (highest dose often 41.8 µM), without a hit: at the top dose activity change, negative = inhibition, actives largely listed as inhibitors; 3.4% of 340,000 active; active means well fitted inhibition curve with a large enough effect; inconclusive means small, poorly fitted or top-dose-only effect, or another doubt; inactive means no such curve, though single readings can be large or run the other way
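Compounds are dispensed onto cells plated 4 h earlier at 1,000 per well, with HCVcc-Cre virus (about 0.5 moi) added next. Following 44 h of culture, luminescent signal is measured for 15 sec after 15 min with substrate at room temperature.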
Active calls of the source: *; i = inactive; ? = inconclusive; . = not tested or not shown; ! = a repeat was not active; [ ] = remark or other dose. On the % scale 0 is the no-effect control and ±100 the full control effect; potency means the concentration at half of the fitted maximal effect.

SMILES	Vaccinia Venus	Lassa entry inh	Marburg entry inh	Vaccinia mCherry	FMDV inh	HCV inh
C/C(=N\NC(=O)c1cccc2ccccc12)c1ccccn1	-10%	7.9µM*	?	?	-6%	5µM*
CCc1ccc(C(=O)c2cn(CC(=O)Nc3ccc(C)c(C)c3)c3ccccc3c2=O)cc1	?	?	?	-21%	-1%	.
O=C(Nc1ccc(Cl)cc1Cl)c1cc(S(=O)(=O)N2CCC3(CC2)OCCO3)ccc1F	-12%	?	.	-5%	-14%	.
Cc1sc2ncnc(N3CCC(C(=O)Nc4ccc(OC(F)F)c(Cl)c4)CC3)c2c1C	.	.	.	.	?	20µM*
Cc1ccc2c(c1)c1c(n2C)C(C(N)=O)CCC1 (centres undefined)	.	-3%	10%	.	-18%	?
O=C(NN=Cc1ccccc1O)c1cccc([N+](=O)[O-])c1	?	?	10µM*	1.1µM*	20%	7.9µM*
CC(C)CNC(=S)N1CCN(c2nc(-c3ccc(Cl)cc3)cs2)CC1	-26%	17%[46.1 µM]	?	?	-29%	11µM*
Nc1nc(CCl)nc(Nc2ccc3ccccc3c2)n1	?	4µM*	?	?	-26%	0.89µM*
CCc1cccc(NC(=O)Cn2cc(C=O)c3ccccc32)c1	.	.	.	.	?	6%
CCOc1ccc2nc(C)cc(Nc3cccc([N+](=O)[O-])c3)c2c1	?	?	?	11µM*	-19%	?
COc1ccc(CN(C)c2ncnc3sccc23)c(OC)c1OC	?	?	?	-5%	?	11µM*
COc1ccc(N(C)S(=O)(=O)c2cccc(C(=O)N(C)Cc3ccc(C)o3)c2)cc1	-6%	5µM*	?	-3%	-23%	-17%
CC(C)C[C@H](NC(=O)c1nc[nH]c1C(=O)N[C@@H](CC(C)C)C(=O)OC(C)(C)C)C(=O)OC(C)(C)C	10µM*	.	.	?	40µM*	?
COCc1nnc(NC(=O)c2ccc(S(=O)(=O)N3CCCc4ccccc43)cc2)o1	?	?	?	?	-24%	13µM*
CCc1ccc(/C=N/NC(=O)c2cc(C3CC3)nc3ccccc23)s1	?	-28%	?	?	-14%	8.9µM*
COc1cc(NCc2ccccc2O)c2ncccc2c1	-10%	?	?	?	8%	-21%
O=C(CCCCn1c(=O)c2ccccc2n(Cc2cccc(F)c2)c1=O)NCCc1ccccc1	-17%	-9%[46.1 µM]	-13%[46.1 µM]	-24%	-10%	.
COc1ccc(-c2cc(C(=O)NCc3ccc(F)cc3)no2)cc1	5%	?	-12%[46.1 µM]	-5%	-5%	.
O=C1NC(=O)N(c2ccc(Cl)cc2)C(=O)/C1=C\c1ccc(Sc2nc3ccccc3[nH]2)o1	402%	?	?	105%	-15%	3%
O=C(Nc1ccc2c(c1)OCCO2)c1ccc(Br)s1	-21%	5.6µM*	7.9µM*	-18%	?	?
COC(=O)c1ccc(NC(=O)c2cc(-c3ccccn3)nc3ccccc23)cc1	-11%	-8%	3%[46.1 µM]	-13%	-8%	-2%
Nc1ccccc1/C=C/c1ccnc2ccccc12	?	.	.	-29%	.	.
COc1ccc(Nc2c3c(nc4ccccc24)CCCC3)cc1OC	-8%	-24%	8.9µM*	?	-25%	?
O=C(/C(=C/O)N=Nc1ccc(Cl)cc1)c1ccncc1	?	?	?	.	32µM*	?
C=C1C=C(C)n2ncc(C(=O)Nc3cccc(C(=O)Nc4cccc(C(F)(F)F)c4)c3)c2N1	-18%	.	.	-15%	.	.
SMILES	Vaccinia Venus	Lassa entry inh	Marburg entry inh	Vaccinia mCherry	FMDV inh	HCV inh
COc1ccccc1NC(=O)CSc1nnc2c3ccccc3n(C)c2n1	-13%	18%[46.1 µM]	.	-8%	-11%	.
CC(=O)Nc1ccc(NC(=O)c2cc(-n3cnnc3)ccc2Cl)cc1	.	.	.	.	-18%	-15%
CC(Oc1ccccc1)C(=O)Nc1cccc(-c2nc3ccccc3[nH]2)c1 (centres undefined)	-15%	-27%	?	.	-20%	-23%
Cc1nc2ccc(NC(=O)c3cccs3)cc2c(=O)n1Cc1ccc(Cl)cc1	?	?	?	11µM*	.	?
C#CCCCO/N=C1/C[C@@H](O)[C@@H](O)[C@@H]2[C@@H]3C(=O)N(C[C@@H]4CCCO4)C(=O)[C@H]3CC[C@@H]12	.	.	3%[14.2 µM]	.	.	.
CC1CCC(C(C)C)C(OCC(O)CNC(C)c2ccccc2)C1 (centres undefined)	10µM*	?	?	10µM*	?	?
Oc1ccc(C=NNC(=S)Nc2cccnc2)nc1	-22%	10µM*	?	-26%	27%	?
CCC(C)NCCOc1ccc(C(C)(C)c2ccccc2)cc1 (centres undefined)	-19%	?	?	-18%	?	10µM*
C#CCOCCOCCOCCNc1nc(N2CCN(C(=O)CCCCCCCCCCNC(=O)[C@@H](CCSC)n3cc(CCO)nn3)CC2)nc(N2CCN(C(=O)CCCCCCCCCCNC(=O)[C@H]([C@@H](C)CC)n3cc(CCCCN=C(N)N)nn3)CC2)n1	8.9µM*	.	.	?	?	?
COc1ccc(Nc2c3c(nc4ccccc24)CCC3)cc1Cl	?	-27%[46.1 µM]	?	?	?	.
COc1ccc(C(=O)C2CCCN(Cc3ccc(C#CCCO)cc3)C2)cc1F (centres undefined)	-15%	13%	1.1µM*	-18%	?	-24%
COc1cc(/C=C2/C(=O)NN(c3ccc(C)c(Cl)c3)C2=O)cc([N+](=O)[O-])c1O	.	.	.	.	-27%	14%
CCN(CC)S(=O)(=O)c1cccc(NC(=O)CNc2cccc(S(=O)(=O)N3CCOCC3)c2)c1	?	?	?	?	?	0.56µM*
COc1ccc(-c2cc3nc(NCc4ccc(N(C)C)cc4)n(C)c(=O)c3s2)cc1OC	?	.	.	i	28µM*	.
CCOC(=O)C1CCCN(Cc2nc(N)nc(Nc3ccc(OC)cc3)n2)C1 (centres undefined)	.	-20%	-16%	.	?	?
CC(NS(=O)(=O)c1c(N)n(C)c(=O)n(C)c1=O)c1ccccc1 (centres undefined)	0%	2%	3%	-2%	-4%	1%
CCOc1cc(CN2CCN(S(=O)(=O)Cc3ccccc3)CC2)ccc1OC	3%	?	?	-4%	-17%	?
CN(C)CCCN(C(=O)c1ccc2c(c1)CCCC2)c1nc2cc3c(cc2s1)OCO3	?	?	11µM*	?	-21%	?
CC(C)(C)C(=O)O/N=C(\N)Cc1ccc(-c2csnn2)cc1	-14%	?	8.9µM*	i	-7%	17%
CCc1ccc(NC(=O)CSc2nc(NS(=O)(=O)c3ccccc3)cc(=O)[nH]2)cc1	-3%	?	3.2µM*	8.9µM*	-2%	?
COC(=O)[C@@H]1C[C@@H](NC(=O)c2ccc(C(F)(F)F)cc2)CN1Cc1cccc(O)c1	1%	.	.	-2%	10%	.
COc1ccc(C(C)=O)cc1CSc1nnc(-c2ccc(Cl)cc2)n1-c1ccccc1	-15%	?	?	-24%	-23%	7.9µM*
c1ccc2c(c1)[nH]c1c3ccccc3sc21	-21%	.	.	-14%	0%	11µM*
CN1C(=S)S[C@@H](N(O)C(=O)Nc2ccccc2)C1(C)C	.	.	2%	.	.	.
